This excerpt belongs to a sample that is enriched for hits.
TTR transcr act: activators of transthyretin transcription. SH-SY5Y TTR promoter Gaussia luciferase, luminescence; 100% = recombinant luciferase protein wells. activation, % at 16.7 µM. 1.3% of 92,000 active. AID 1117267;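 active = activation above the mean of all tested compounds plus 3 SD, cut at about 9.5% in these data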;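 note: cells exposed to compounds for one day before reading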
HuH7 TTR inh: decreases TTR transcription in HuH7 cells in activator counter-screen; shares compounds with TTR transcr act; HuH7 TTR promoter-Gaussia luciferase reporter, luminescence; inhibition, % at 16.7 µM; 4% of 1,100 active; AID 1117279;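 active = average inhibition above the solvent-only control wells' mean plus 3 SD, cut at about 15% in these data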;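 note: inhibitors lower well luminescence so higher value means more inhibition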
TTR act confirm: confirmation of human transthyretin transcription activators | SHSY5Y TTR promoter Gaussia luciferase, luminescence; 100% = purified Lucia enzyme wells, no cells | shares compounds with TTR transcr act | 1,100 tested, under 10 active | AID 1117280 | activation, % at 16.7 µM;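 active = mean activation above a set limit taken from the earlier primary screen, cut at about 11% in these data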
Each line names hits and unclear results; the compound was inactive in the other large screens (follow-up assays come after a bar, where shown).

COc1ccc(CCNC(=O)C2CC=CCC2C(=O)O)cc1 (configuration not stated)	none
C=CS(=O)(=O)N(C(=C)C(=O)OC)S(C)(=O)=O	none
COc1ccc(-n2c(SCC(=O)Nc3cc(C)on3)nc3c([nH]c4ccccc43)c2=O)cc1	none
NC(=O)C1CCN(c2nc(-c3ccc4c(c3)OCCCO4)cs2)CC1	none
CC(C)N(CC#CCC(O)(c1ccccc1)c1ccccc1)C(C)C	none
Cc1ccc(NC(=O)C2CCCCC2C(=O)O)cc1C (configuration not stated)	none
NC(=O)c1sc2nc3c(c(-c4ccco4)c2c1N)CCC3	none
COc1cc(/C=C/C(=O)OCC(=O)NCCC2=CCCCC2)cc(OC)c1OC	TTR transcr act 10 | HuH7 TTR inh inactive | TTR act confirm inactive
Cn1cnnc1SCC(=O)Nc1ccc(F)cc1F	none
COC(=O)c1ccc(CN2C(=O)c3ccccc3C2=O)o1	none
CN(NS(=O)(=O)c1ccccc1)C(=O)c1ccccc1	none
CSc1ncccc1C(=O)OCC(=O)NCc1cccs1	none
CC(=O)Nc1ccc(S(=O)(=O)NCCC(=O)NNC(=O)c2ccncc2)cc1	none
Cc1ccc(SCC(=O)NCCSCc2ccccc2)cc1	none
Cc1cccc(C)c1Oc1nc(-c2ccccc2)ncc1S(=O)(=O)c1ccccc1	TTR transcr act 27 | HuH7 TTR inh inactive | TTR act confirm inactive
CCOC(=O)C1CCN(C(=O)Cn2nc(C)n3nc(-c4ccc(OC)cc4)cc3c2=O)CC1	TTR transcr act 11 | HuH7 TTR inh inactive | TTR act confirm inactive
Cc1ccc(-n2nc3ccc(NC(=O)c4ccc5c(c4)OCO5)cc3n2)cc1	none
CCN(CC)S(=O)(=O)c1ccc(Cc2ncc(C(F)(F)F)cc2Cl)s1	TTR transcr act 9.9 | HuH7 TTR inh inactive | TTR act confirm inactive
O=S(=O)(Cc1cc(-c2ccc(Cl)cc2)no1)c1ccccc1	TTR transcr act 12.2 | HuH7 TTR inh inactive | TTR act confirm inactive
COc1ccc(C2CC3CN(C4CCCCC4)C(=O)C3N2C)cc1 (configuration not stated)	none
CCN1C[C@@H]2[C@@H]3C(=O)N(Cc4ccccc4)C(=O)[C@@H]3[C@](CC)(C(=O)OC)N2C1=NC	none
Cc1nn(Cc2ccccc2)c(Cl)c1C(=O)NCCc1ccc(Cl)cc1	none
CCC1(c2ccccc2)NC(=O)N(CC(=O)N(C)Cc2c(F)cccc2Cl)C1=O (configuration not stated)	none
C[N+]1(CC(=O)Nc2ccc(F)cc2)CCN(C(=O)c2ccco2)CC1	none
Cc1ccc(S(=O)(=O)N2CCOCC2)cc1C(=O)OCC(=O)N(Cc1ccccc1)C(C)C	none
CCC[C@H]1[C@@H](NC(=O)C2CCCCC2)CC[C@@]23CCCN2C(=O)CCC[C@@H]13	none
Cc1cc(C)nc(N2CCCC(C(=O)Nc3ccc(F)cc3)C2)n1 (configuration not stated)	none
CN(C)CCNCc1ccccc1OC1CCCC1	TTR transcr act 21 | HuH7 TTR inh inactive | TTR act confirm inactive
CCC[C@H]1[C@@H](OC(=O)NCc2ccc(OC)cc2)CC[C@@]23CCCN2C(=O)CCC[C@@H]13	none
C[C@@H]1CN([C@@H](C)COC(=O)C(C)(C)C)C(=O)c2cc(NC(=O)Nc3ccccc3)ccc2O[C@@H](C)CCCCO[C@H]1CN(C)S(=O)(=O)c1ccc(F)cc1	none
CC1CCCC(NC(=O)COC(=O)Cc2ccc(Cl)cc2)C1C (configuration not stated)	none
CN1CCN(C(=O)/C(=C\c2cccs2)NC(=O)c2ccco2)CC1	TTR transcr act 9.7 | HuH7 TTR inh inactive | TTR act confirm inactive
O=C(Cc1ccc([N+](=O)[O-])cc1)NCc1ccccn1	none
CC1CN(C(=O)c2ccc(COc3ccccc3Br)o2)CC(C)O1 (configuration not stated)	TTR transcr act 69 | HuH7 TTR inh inactive | TTR act confirm inactive
CCc1ccc(NS(=O)(=O)c2c(C)noc2C)cc1	none
COc1cc(S(=O)(=O)NC2CCCCC2C)ccc1-n1cnnn1 (configuration not stated)	TTR transcr act 14.0 | HuH7 TTR inh inactive | TTR act confirm inactive
Cc1ccc(N2C(=O)C3CCCN3C2=S)cc1C (configuration not stated)	TTR transcr act 20 | HuH7 TTR inh inactive | TTR act confirm inactive
CCn1c(COc2ccc3c(c2)OCO3)nnc1SCC(=O)O	TTR transcr act 13.0 | HuH7 TTR inh inactive | TTR act confirm inactive
O=C(c1cccs1)N1CCN=C1SCc1ccc(F)cc1	none
Cc1cccc(NC(=O)CSc2c3c(nc4ccccc24)CCC3)n1	none
CCc1ccccc1NC(=O)CC(NCc1ccccc1)C(=O)O (configuration not stated)	none
CC(=O)c1sc(-c2ccccc2)cc1NS(=O)(=O)c1ccc(C)cc1	none
CCOC(=O)/C=C1\SC(C)C(=O)N1CC(=O)N(CCC#N)c1ccccc1 (configuration not stated)	none
CCC1(C2=CCCCC2)C(=O)NC(=O)N=C1N (configuration not stated)	none
Fc1ccc(CNCc2ccc3c(c2)OCO3)cc1	none
CN(CCOc1ccc(-c2ccn(S(=O)(=O)c3c(Cl)cccc3Cl)n2)cc1)c1ccccn1	TTR transcr act 15.3
Cn1ccs/c1=N\C(=O)Nc1ccccc1	TTR transcr act 52 | HuH7 TTR inh inactive | TTR act confirm inactive
COC(=O)c1cc(NC(=O)c2cc(-c3ccc(C(F)(F)F)cc3)oc2C(F)(F)F)ccc1N1CCOCC1	none
O=C(CSc1nnc(CNC(=O)c2ccccc2)o1)Nc1ccc2c(c1)OCO2	none
COc1ccc2nc(NC(=O)CSc3ccccc3)sc2c1	none
CCCCCCCC1=NN(c2ccc(S(=O)(=O)O)cc2)C(=O)C1N=O (configuration not stated)	none
Cn1ccc2c(N3CCCCC3)cc3c(c21)C1CCC3O1 (configuration not stated)	none
Cc1ccc(N2C(=O)C3CCCN3C2=S)cc1 (configuration not stated)	none
CC(=O)c1cccc(N(CC(=O)Nc2ccccc2F)S(C)(=O)=O)c1	none
O=C(CN(c1ccc(Cl)c(C(F)(F)F)c1)S(=O)(=O)c1ccccc1)N/N=C/c1cccc2c1OCCO2	TTR transcr act 10 | HuH7 TTR inh inactive | TTR act confirm inactive
CCOC(=O)Cc1ncccc1C(=O)Nc1ccc(Oc2ccccc2)cc1	none
CC(CC12CC3CC(CC(C3)C1)C2)NCc1ccccc1O (configuration not stated)	none
COc1cccc(C2c3c(ncn(-c4ccccc4)c3=N)Oc3ccc4ccccc4c32)c1OC (configuration not stated)	none
O=S1(=O)CC(N2CCN(c3ccccn3)CC2)CN1Cc1ccccc1 (configuration not stated)	none
CC1Cc2ccccc2N1C(=O)CN1CCC(C(N)=O)CC1 (configuration not stated)	none
CCOc1ccc(NC(=O)C(CC(=O)O)Cc2ccc(C)cc2)cc1 (configuration not stated)	none
COc1ccc2cc3cc(C(=O)N4CCN(c5ccccn5)CC4)oc3nc2c1	none
